{
  "source": "PubChem BioAssay (EPA / NIEHS)",
  "settings_in_all_cases": "mRNA level, 48 h; actives raise or lower the signal",
  "key": {"[1]": {"read-out": "Bcl-2 (BAD) gene, BAD (gene 572)", "assay": "LTEA_HepaRG_BAD: Life Technologies and Expression Analysis (LTEA) Assay for Bcl-2 (BAD) gene using HepaRG (AID 2283469)", "method_in_brief": "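Activity values reflect up- or down-regulation of BAD mRNA in human HepaRG hepatic cells treated 48 h in serum-free medium, with eight-point half-log dosing capped at 100 uM and 0.5% DMSO vehicle.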"}, "[2]": {"read-out": "Bcl-2 (BAX) gene, BAX (gene 581)", "assay": "LTEA_HepaRG_BAX: Life Technologies and Expression Analysis (LTEA) Assay for Bcl-2 (BAX) gene using HepaRG (AID 2283470)", "method_in_brief": "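qRT-PCR read-out of BAX mRNA, normalized to three housekeeping genes, after 48 h chemical exposure of human HepaRG cells in serum-free induction medium; eight-point half-log series, top 100 uM, 0.5% DMSO vehicle; bidirectional fit versus DMSO.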"}, "[3]": {"read-out": "adenosine kinase (ADK) gene, ADK (gene 132)", "assay": "LTEA_HepaRG_ADK: Life Technologies and Expression Analysis (LTEA) Assay for adenosine kinase (ADK) gene using HepaRG (AID 2283471)", "method_in_brief": "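Read-out is ADK transcript level measured by qRT-PCR and normalised to three housekeeping genes. Cells are human HepaRG, dosed for 48 h at up to 100 uM in 0.5% DMSO. Gain or loss of signal is fitted against DMSO controls.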"}, "[4]": {"read-out": "Alpha-fetoprotein (AFP) gene, AFP (gene 174)", "assay": "LTEA_HepaRG_AFP: Life Technologies and Expression Analysis (LTEA) Assay for Alpha-fetoprotein (AFP) gene using HepaRG (AID 2283472)", "method_in_brief": "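qRT-PCR (Fluidigm TaqMan) readout of AFP transcript, normalized to three housekeeping genes, fitted bidirectionally against 0.5% DMSO baseline. HepaRG cells received chemicals for 48 h in serum-free induction medium, top concentration 100 uM, half-log steps.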"}, "[5]": {"read-out": "BCL2L11 (gene 10018)", "assay": "LTEA_HepaRG_BCL2L11: Life Technologies and Expression Analysis (LTEA) Assay for Bcl-2 (BCL2L11) gene using HepaRG (AID 2283473)", "method_in_brief": "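Differentiated human HepaRG cells were exposed 48 h in serum-free induction medium to eight half-log concentrations up to 100 uM in 0.5% DMSO, in duplicate. BCL2L11 mRNA was quantified by TaqMan qRT-PCR, normalized to ACTB, GAPDH and POLR2A; induction or repression fitted versus DMSO.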"}, "[6]": {"read-out": "Apolipoprotein A-V (APOA5) gene, APOA5 (gene 116519)", "assay": "LTEA_HepaRG_APOA5: Life Technologies and Expression Analysis (LTEA) Assay for Apolipoprotein A-V (APOA5) gene using HepaRG (AID 2283474)", "method_in_brief": "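Differentiated HepaRG cells in serum-free induction medium, exposed 48 h in duplicate to eight half-log concentrations topping at 100 uM (0.5% DMSO). APOA5 mRNA by Fluidigm TaqMan qRT-PCR, normalized to ACTB, GAPDH and POLR2A; bidirectional fit versus DMSO.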"}, "[7]": {"read-out": "Apoptosis regulator Bcl-2 (Homo sapiens) (UniProt P10415)", "assay": "LTEA_HepaRG_BCL2: Life Technologies and Expression Analysis (LTEA) Assay for Bcl-2 gene using HepaRG (AID 2283475)", "method_in_brief": "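qRT-PCR read-out (Fluidigm TaqMan) of BCL2 transcript, normalised to three housekeeping genes, after 48 h chemical exposure of HepaRG cells; 8-point half-log series, top 100 uM, 0.5% DMSO vehicle. Gain or loss of signal fitted relative to DMSO baseline.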"}, "[8]": {"read-out": "Bcl-2 (BID) gene, BID (gene 637)", "assay": "LTEA_HepaRG_BID: Life Technologies and Expression Analysis (LTEA) Assay for Bcl-2 (BID) gene using HepaRG (AID 2283476)", "method_in_brief": "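HepaRG, 48 h exposure, 8-pt half-log series, top 100 uM, 0.5% DMSO vehicle, duplicates. Readout: BID mRNA by TaqMan qRT-PCR; housekeeping-normalized; bidirectional curve fit vs DMSO baseline.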"}, "[9]": {"read-out": "Caspase-3 (Homo sapiens) (UniProt P42574)", "assay": "LTEA_HepaRG_CASP3: Life Technologies and Expression Analysis (LTEA) Assay for cysteine-aspartic acid protease (CASP3) using HepaRG (AID 2283477)", "method_in_brief": "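Differentiated HepaRG cells, plated 48 h, were treated in duplicate in serum-free induction medium for 48 h with eight half-log concentrations up to 100 uM in 0.5% DMSO. CASP3 mRNA measured by qRT-PCR, normalized to ACTB, GAPDH, POLR2A.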"}, "[10]": {"read-out": "Cytochrome P450 (CYP24A1), CYP24A1 (gene 1591)", "assay": "LTEA_HepaRG_CYP24A1: Life Technologies and Expression Analysis (LTEA) Assay for Cytochrome P450 (CYP24A1) using HepaRG (AID 2283478)", "method_in_brief": "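HepaRG cells plated 48 h, then exposed in duplicate in serum-free induction medium for 48 h to 8-point half-log series from 100 uM in 0.5% DMSO. CYP24A1 mRNA by Fluidigm qRT-PCR, normalized to ACTB, GAPDH, POLR2A; bidirectional fit versus DMSO.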"}, "[11]": {"read-out": "Cytochrome P450 (CYP1A2), CYP1A2 (gene 1544)", "assay": "LTEA_HepaRG_CYP1A2: Life Technologies and Expression Analysis (LTEA) Assay for Cytochrome P450 (CYP1A2) using HepaRG (AID 2283479)", "method_in_brief": "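Differentiated human HepaRG cells in serum-free induction medium exposed 48 hours in duplicate to 8 half-log concentrations from 100 uM, 0.5% DMSO. CYP1A2 mRNA quantified by qRT-PCR, normalized to ACTB, GAPDH and POLR2A; bidirectional fitting versus DMSO.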"}, "[12]": {"read-out": "cysteine-aspartic acid protease (CASP8), CASP8 (gene 841)", "assay": "LTEA_HepaRG_CASP8: Life Technologies and Expression Analysis (LTEA) Assay for cysteine-aspartic acid protease (CASP8) using HepaRG (AID 2283480)", "method_in_brief": "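Concentration-response in duplicate up to 100 uM (half-log steps, 0.5% DMSO) on differentiated HepaRG cultures for 48 h. Expression change of CASP8 mRNA is determined by TaqMan qRT-PCR with housekeeping-gene normalization.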"}, "[13]": {"read-out": "Cytochrome P450 (CYP2B6), CYP2B6 (gene 1555)", "assay": "LTEA_HepaRG_CYP2B6: Life Technologies and Expression Analysis (LTEA) Assay for Cytochrome P450 (CYP2B6) using HepaRG (AID 2283481)", "method_in_brief": "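Differentiated human HepaRG cells in serum-free induction medium, dosed in duplicate for 48 h over 8 half-log concentrations topping at 100 uM (0.5% DMSO). CYP2B6 mRNA measured by TaqMan qRT-PCR, normalized to ACTB, GAPDH, POLR2A; bidirectional fit versus DMSO.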"}, "[14]": {"read-out": "Cytochrome P450 2C19 (Homo sapiens) (UniProt P33261)", "assay": "LTEA_HepaRG_CYP2C19: Life Technologies and Expression Analysis (LTEA) Assay for CYP2C19 using HepaRG (AID 2283482)", "method_in_brief": "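Differentiated HepaRG cells in serum-free induction medium exposed 48 h in duplicate, 8 concentrations from 100 uM by half-log steps in 0.5% DMSO. CYP2C19 mRNA measured by TaqMan qRT-PCR, normalized to ACTB, GAPDH, POLR2A. Bidirectional fit versus DMSO.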"}, "[15]": {"read-out": "CYP2C8 (gene 1558)", "assay": "LTEA_HepaRG_CYP2C8: Life Technologies and Expression Analysis (LTEA) Assay for CYP2C8 using HepaRG (AID 2283483)", "method_in_brief": "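This is a transcriptional endpoint in HepaRG cultures: 48 h exposure, highest concentration 100 uM. CYP2C8 mRNA is quantified by TaqMan qRT-PCR.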"}, "[16]": {"read-out": "CYP2C9 (gene 1559)", "assay": "LTEA_HepaRG_CYP2C9: Life Technologies and Expression Analysis (LTEA) Assay for CYP2C9 using HepaRG (AID 2283484)", "method_in_brief": "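Eight-point concentration-response (highest 100 uM, half-log dilutions) in HepaRG cells for 48 h; CYP2C9 expression by qRT-PCR normalized to ACTB, GAPDH, POLR2A. Bidirectional fit, DMSO baseline.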"}, "[17]": {"read-out": "CYP2E1 (gene 1571)", "assay": "LTEA_HepaRG_CYP2E1: Life Technologies and Expression Analysis (LTEA) Assay for CYP2E1 using HepaRG (AID 2283485)", "method_in_brief": "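CYP2E1 transcript was measured by TaqMan qRT-PCR in human HepaRG cultures after 48 h chemical exposure (top 100 uM, half-log steps, 0.5% DMSO vehicle). Housekeeping-gene normalization; gain or loss fitted relative to DMSO baseline.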"}, "[18]": {"read-out": "CYP4A11 (gene 1579)", "assay": "LTEA_HepaRG_CYP4A11: Life Technologies and Expression Analysis (LTEA) Assay for CYP4A11 using HepaRG (AID 2283486)", "method_in_brief": "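Differentiated HepaRG cells, 48 h after plating, exposed in duplicate for 48 h to 8 half-log concentrations up to 100 uM in 0.5% DMSO in serum-free induction medium. CYP4A11 mRNA measured by TaqMan qRT-PCR, normalized to ACTB, GAPDH and POLR2A.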"}, "[19]": {"read-out": "Cytochrome P450 3A4 (Homo sapiens) (UniProt P08684)", "assay": "LTEA_HepaRG_CYP3A4: Life Technologies and Expression Analysis (LTEA) Assay for CYP3A4 using HepaRG (AID 2283487)", "method_in_brief": "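HepaRG, 48 h exposure, 8-pt CRC from 100 uM (half-log), 0.5% DMSO, duplicates; serum-free induction medium. Readout: CYP3A4 mRNA, qRT-PCR, ACTB/GAPDH/POLR2A normalization. Bidirectional fit vs DMSO.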"}, "[20]": {"read-out": "DNA damage-inducible transcript 3 (DDIT3), DDIT3 (gene 1649)", "assay": "LTEA_HepaRG_DDIT3: Life Technologies and Expression Analysis (LTEA) Assay for DNA damage-inducible transcript 3 (DDIT3) using HepaRG (AID 2283488)", "method_in_brief": "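qRT-PCR readout (Fluidigm TaqMan), housekeeping-normalized to ACTB, GAPDH, POLR2A. HepaRG cells, 48 h exposure, 8-point half-log series from 100 uM in 0.5% DMSO, duplicates. Gain or loss of signal fitted against DMSO baseline.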"}},
  "note": "Calls of active or inactive are those of the source. How the source made its calls: active means hit-call score of the fitted dose curve at least 0.9, where 1 is the maximum; inactive means score below 0.9.",
  "data": [
    {"smiles": "CCC(C)=NO", "values": [
      {"measurement": "outcome", "setting": "[1]", "result": "inactive"},
      {"measurement": "outcome", "setting": "[2]", "result": "inactive"},
      {"measurement": "outcome", "setting": "[3]", "result": "inactive"},
      {"measurement": "outcome", "setting": "[4]", "result": "inactive"},
      {"measurement": "outcome", "setting": "[5]", "result": "inactive"},
      {"measurement": "outcome", "setting": "[6]", "result": "inactive"},
      {"measurement": "outcome", "setting": "[7]", "result": "inactive"},
      {"measurement": "outcome", "setting": "[8]", "result": "inactive"},
      {"measurement": "outcome", "setting": "[9]", "result": "inactive"},
      {"measurement": "outcome", "setting": "[10]", "result": "inactive"},
      {"measurement": "AC50", "setting": "[11]", "result": "49.8 µM (active)"},
      {"measurement": "outcome", "setting": "[12]", "result": "inactive"},
      {"measurement": "outcome", "setting": "[13]", "result": "inactive"},
      {"measurement": "outcome", "setting": "[14]", "result": "inactive"},
      {"measurement": "outcome", "setting": "[15]", "result": "inactive"},
      {"measurement": "outcome", "setting": "[16]", "result": "inactive"},
      {"measurement": "outcome", "setting": "[17]", "result": "inactive"},
      {"measurement": "outcome", "setting": "[18]", "result": "inactive"},
      {"measurement": "outcome", "setting": "[19]", "result": "inactive"},
      {"measurement": "outcome", "setting": "[20]", "result": "inactive"}
    ]}
  ]
}
